The source of these data is PubChem BioAssay (Tox21).

A short description of assay [1]: Nuclear factor erythroid 2-related factor 2/antioxidant responsive element (Nrf2/ARE) small molecule agonists: qHTS cell viability counter screen in human keratinocytes (AID 1919968; active = well fitted curve in the direction sought with a large enough effect in the repeat runs; an effect the other way counts as inactive or inconclusive; also: nearly all actives have a fitted effect of over 55% in size; also: potency is read from the fitted curve at half-maximal effect). The procedure, abridged:
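Measured as CellTiter-Fluor fluorescence, this readout tracks cytotoxicity in the same wells as the ARE-luciferase screen. HaCaT reporter cells (1,500/well) received compounds after a 5 h pre-incubation and were exposed for 23 h.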
On the technique in general: qHTS replaces the single test concentration by a dilution series.

In assay [2] the target is KiSS-1 receptor (Homo sapiens) (UniProt Q969F8). The assay is described as follows: Human kisspeptin (KISS1R) small molecule agonists, calcium flux assay in KISS1R-HEK293 cells (AID 1920064; active = well fitted curve in the direction sought with a large enough effect in the repeat runs; an effect the other way counts as inactive or inconclusive). The procedure, abridged: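 Measures KISS1R agonism through calcium-sensitive dye fluorescence in stably transfected HEK293 cells, read for 3 min after pin-tool compound delivery; 15-point titrations in triplicate.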
Chain of KiSS-1 receptor (Homo sapiens) (Q969F8 whole entry, looked up): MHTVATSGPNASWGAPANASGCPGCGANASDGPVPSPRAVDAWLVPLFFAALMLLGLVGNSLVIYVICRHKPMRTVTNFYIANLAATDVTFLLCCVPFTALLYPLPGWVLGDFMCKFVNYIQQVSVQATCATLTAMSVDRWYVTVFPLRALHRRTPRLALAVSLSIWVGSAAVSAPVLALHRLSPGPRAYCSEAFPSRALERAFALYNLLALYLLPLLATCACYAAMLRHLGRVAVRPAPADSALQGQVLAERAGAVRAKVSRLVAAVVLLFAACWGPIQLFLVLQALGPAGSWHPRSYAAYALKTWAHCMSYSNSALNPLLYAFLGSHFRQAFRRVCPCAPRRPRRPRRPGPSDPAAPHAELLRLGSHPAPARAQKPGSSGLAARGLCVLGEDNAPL
For orientation: A change in cytosolic calcium serves as a functional read-out for many receptors and channels.

A short description of assay [3]: p53 small molecule agonists, cell-based qHTS assay with human liver microsomes (AID 1963577). The procedure, abridged:
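Fluorescence of the beta-lactamase reporter in p53RE-bla cells, detected with LiveBLAzer substrate (2 h, room temperature, dark), served as the read-out after 16 h compound exposure at 37 C with human liver microsomes and NADPH, each 0.5 mg/mL final.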

Assay [4] in a line: p53 small molecule agonists, cell-based qHTS assay with rat liver microsomes (AID 1963578). The procedure, abridged: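 Cells carrying a p53 response element–beta-lactamase reporter were plated and rested 5 h, then dosed with compound in DMSO plus rat liver microsomes and NADPH, each at 0.5 mg/mL final. After 16 h at 37 C, LiveBLAzer substrate was added for 2 h.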
The nature of assay [5]: p53 small molecule agonists, cell-based qHTS assay with human liver microsomes: qHTS cell viability counter screen (AID 1963579). Also: nearly all actives have a fitted effect of over 45% in size. Also: potency is read from the fitted curve at half-maximal effect. The procedure, abridged: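 Cytotoxicity counter screen: p53RE-bla, 4,000 cells/well; 5 h settle, 37 C/5% CO2; cpd + HLM 0.5 mg/mL + NADPH 0.5 mg/mL (final); 16 h, 37 C; CellTiter-Glo, 30 min RT, luminescence.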
A short description of assay [6]: p53 small molecule agonists, cell-based qHTS assay with rat liver microsomes: qHTS cell viability counter screen (AID 1963580). Also: nearly all actives have a fitted effect of over 45% in size. Also: potency is read from the fitted curve at half-maximal effect. The procedure, abridged:
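p53RE-bla HCT-116 cells were exposed 16 h at 37 C to compounds with rat liver microsomes (0.5 mg/mL) and NADPH (0.5 mg/mL). Viability was measured in the same wells as ATP content by CellTiter-Glo luminescence.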

The target in assay [7] is 5-hydroxytryptamine receptor 2A (Homo sapiens) (UniProt P28223). The assay is described as follows: 5-hydroxytryptamine receptor 2A (HTR2A) small molecule antagonists, cell-based qHTS assay (AID 1963586). Also: nearly all actives have a fitted effect of over 45% in size. The procedure, abridged: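 Antagonist-mode intracellular calcium assay: DOI (4 nM) added after 5 min compound pre-incubation at room temperature to dye-loaded HTR2A-CHO cells. Fluorescence followed for 3 min, sampled every second.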
Chain of 5-hydroxytryptamine receptor 2A (Homo sapiens) (P28223 whole entry, looked up): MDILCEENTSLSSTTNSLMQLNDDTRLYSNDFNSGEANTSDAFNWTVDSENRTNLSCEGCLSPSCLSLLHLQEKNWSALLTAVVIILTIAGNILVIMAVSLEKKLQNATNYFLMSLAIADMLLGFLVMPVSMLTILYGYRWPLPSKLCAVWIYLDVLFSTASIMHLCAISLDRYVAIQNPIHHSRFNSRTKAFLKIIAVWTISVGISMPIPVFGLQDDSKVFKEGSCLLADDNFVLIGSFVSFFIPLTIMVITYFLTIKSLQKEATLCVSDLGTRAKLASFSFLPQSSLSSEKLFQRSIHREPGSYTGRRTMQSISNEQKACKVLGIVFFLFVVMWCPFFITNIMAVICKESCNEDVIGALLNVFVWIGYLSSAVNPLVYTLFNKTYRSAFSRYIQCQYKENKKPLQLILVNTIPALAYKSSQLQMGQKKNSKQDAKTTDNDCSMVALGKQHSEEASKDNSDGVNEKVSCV

Assay [8] shares this target. Description: 5-hydroxytryptamine receptor 2A (HTR2A) small molecule agonists, cell-based qHTS assay (AID 1963587). Also: nearly all actives have a fitted effect of over 30% in size. Also: potency is read from the fitted curve at half-maximal effect. The gist of the method:
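CHO cells stably expressing human HTR2A, plated 18 h, loaded with calcium dye 1 h at 37 C. Agonist mode: compounds added and intracellular calcium fluorescence recorded kinetically for 2 min at 1 sec intervals.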

Assay [9] addresses Muscarinic acetylcholine receptor M1 (Homo sapiens) (UniProt P11229). Description: Cholinergic receptor muscarinic 1 (CHRM1) small molecule antagonists, cell-based qHTS assay (AID 1963588). Also: nearly all actives have a fitted effect of over 40% in size. The procedure, abridged: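 CHRM1-CHO calcium-flux assay, antagonist mode. Cells were seeded 18 h, dye-loaded 1 h at 37 C and given compound for 5 min at RT, then acetylcholine was added at 50nM. FDSS fluorescence was read 3 min; 15 concentrations, three runs.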

For assay [10] the target is unchanged. The assay is described as follows: Cholinergic receptor muscarinic 1 (CHRM1) small molecule agonists, cell-based qHTS assay (AID 1963589). Also: nearly all actives have a fitted effect of over 35% in size. The gist of the method: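 Each compound was tested at 15 concentrations across three independent runs on dye-loaded CHO cells stably expressing human CHRM1, reading intracellular calcium fluorescence kinetically at 1 sec intervals.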

Assay [11] is described as follows: cAMP Responsive Elements (CRE) small molecule agonists, cell-based qHTS assay (AID 1963590). The gist of the method:
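Cell line: CRE-bla HEK 293T; medium DMEM/10% dialyzed FBS/0.1 mM NEAA/1 mM pyruvate/25 mM HEPES; 3 h compound exposure; beta-lactamase FRET readout after 2 h substrate loading at RT.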

Assay [12] in a line: cAMP Responsive Elements (CRE) small molecule antagonists, cell-based qHTS assay (AID 1963591; active = well fitted inhibition curve with a large enough effect in the signal ratio in the repeat runs, not every such curve was filed as active; the % refers to the signal ratio; also: potency is read from the fitted curve at half-maximal effect). The procedure, abridged: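 Inhibition of NKH477-driven (0.25 uM final) CRE-beta-lactamase signal in HEK293T cells, 3 h compound exposure at 37 °C, detected by FRET substrate fluorescence.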
Assay [13] concerns the target Beta-2 adrenergic receptor (Homo sapiens) (UniProt P07550). The assay is described as follows: Adrenergic beta2 receptor (ADRB2) small molecule agonists, cell-based qHTS assay (AID 1963593).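 Also: CHO cells stably overexpressing human ADRB2.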 The gist of the method: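 CHO cells stably over-expressing ADRB2 were plated overnight at 37C, then dosed with compounds plus a stimulation mix containing 100uM IBMX and 25uM Ro-20-1724 for 0.5hr at room temperature. cAMP was measured by HTRF competition, 1hr.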

For assay [14], the target named is D(2) dopamine receptor (Homo sapiens) (UniProt P14416). Description: Dopamine D2 receptor (DRD2) small molecule agonists, cell-based qHTS assay (AID 1963594). Also: nearly all actives have a fitted effect of over 35% in size. The procedure, abridged:
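HEK293 cells stably expressing human DRD2, pre-treated with PDE inhibitor Ro20-1724 (0.1 mM final) and compound 10 min at room temperature, then stimulated with NKH477 (200nM […]) for 30 min. cAMP read by HTRF (665/620 nm).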

Assay [15] has the same target. The assay is described as follows: Dopamine D2 receptor (DRD2) small molecule antagonists, cell-based qHTS assay (AID 1963595; active = well fitted inhibition curve with a large enough effect in the signal ratio in the repeat runs, with a control signal flat; the % refers to the signal ratio). The gist of the method:
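HEK293 cells stably expressing DRD2 were preincubated with 0.1 mM Ro20-1724, then with compound for 10 min at room temperature. Cells were stimulated with 200 nM NKH477 plus 12 nM quinpirole for 30 min, and cAMP was read by HTRF.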

Assay [16] is described as follows: G protein-coupled receptor (GPCR) small molecule agonists, calcium flux assay: HEK293 wild type cell line counter screen (AID 1920065). The procedure, abridged:
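Readout: fluorescence at 480 nm excitation/540 nm emission, sampled at 1 s intervals for 3 min. Cells had been cultured 18 h, then dye-loaded 1 h at 37 C before compound or ATP addition.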

Assay [17] can be described thus: p53 small molecule agonists, cell-based qHTS assay: qHTS cell viability counter screen (AID 1963581). Also: nearly all actives have a fitted effect of over 45% in size. The procedure, abridged: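 In the same plates used for the p53 bla reporter, HCT-116 cells given compounds for 16 h at 37 C received CellTiter-Glo; luminescence was recorded 30 min later at room temperature.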
In assay [18] the target is Beta-2 adrenergic receptor (Homo sapiens) (UniProt P07550). The assay is described as follows: Adrenergic beta2 receptor (ADRB2) small molecule antagonists, cell-based qHTS assay (AID 1963592). Also: series mostly up to about 92 µM; nearly all actives have a fitted effect of over 50% in size. The procedure, abridged: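 Cells (CHO, stable ADRB2 overexpression) incubated 18-20hr at 37C; compounds added from DMSO; agonist mix (1nM isoproterenol, 100uM IBMX, 25uM Ro-20-1724) added; 0.5hr RT; d2-cAMP and anti-cAMP-cryptate added; 1hr RT; 665/615 nm read.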
Chain of Beta-2 adrenergic receptor (Homo sapiens) (P07550 whole entry, looked up): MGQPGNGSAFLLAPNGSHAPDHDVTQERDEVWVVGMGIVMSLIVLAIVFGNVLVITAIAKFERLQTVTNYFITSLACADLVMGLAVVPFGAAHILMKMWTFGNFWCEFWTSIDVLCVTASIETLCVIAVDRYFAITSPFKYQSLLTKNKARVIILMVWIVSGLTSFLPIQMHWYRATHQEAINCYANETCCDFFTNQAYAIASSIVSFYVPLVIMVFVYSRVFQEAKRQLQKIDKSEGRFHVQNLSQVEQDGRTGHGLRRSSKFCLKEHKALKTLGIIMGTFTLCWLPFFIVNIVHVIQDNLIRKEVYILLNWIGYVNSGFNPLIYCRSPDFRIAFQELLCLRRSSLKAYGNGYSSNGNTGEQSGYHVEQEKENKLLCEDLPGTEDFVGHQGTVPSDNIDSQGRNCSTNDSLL

A short description of assay [19]: p53 small molecule agonists, cell-based qHTS assay (AID 1963582; active = well fitted activation curve with a large enough effect in the signal ratio in the repeat runs, not every such curve was filed as active; the % refers to the signal ratio). The procedure, abridged: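 Compounds are pin-transferred in DMSO onto p53RE-bla cells and incubated 16 h at 37 C. The B/G FRET beta-lactamase substrate is then applied for 2 h at RT and fluorescence recorded.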
For assay [20], the target named is Gonadotropin-releasing hormone receptor (Homo sapiens) (UniProt P30968). Description: Human gonadotropin-releasing hormone receptor (GnRHR) small molecule agonists, calcium flux assay in GnRHR-HEK293 cells (AID 1920063). Also: nearly all actives have a fitted effect of over 35% in size. The gist of the method:
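Fluorescence kinetics (480 nm excitation, 540 nm emission; 3 min, 1 s steps) report calcium mobilisation in human GnRHR-HEK293 cells in agonist mode. Dye incubation: 1 h, 37 C.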

The structures appear in SMILES notation. A number with no mark means an inactive call. Records with an inconclusive call do not appear. Activity calls are given as the source filed them. Unless noted, calls follow the shape of the full dose curve.

Chain of D(2) dopamine receptor (Homo sapiens) (P14416 whole entry, looked up): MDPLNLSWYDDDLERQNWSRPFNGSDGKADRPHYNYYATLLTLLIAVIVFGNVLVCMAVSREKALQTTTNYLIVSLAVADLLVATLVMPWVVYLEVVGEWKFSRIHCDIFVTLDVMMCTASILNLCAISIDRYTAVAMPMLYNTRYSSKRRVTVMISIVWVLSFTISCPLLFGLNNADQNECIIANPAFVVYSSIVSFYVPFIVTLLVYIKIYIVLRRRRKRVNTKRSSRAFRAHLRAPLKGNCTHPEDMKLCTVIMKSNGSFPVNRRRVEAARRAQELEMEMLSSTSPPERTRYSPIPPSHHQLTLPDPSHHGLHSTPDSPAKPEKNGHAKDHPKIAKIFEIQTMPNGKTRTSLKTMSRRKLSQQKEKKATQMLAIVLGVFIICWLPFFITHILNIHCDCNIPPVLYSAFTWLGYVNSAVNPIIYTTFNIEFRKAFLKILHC
Chain of Muscarinic acetylcholine receptor M1 (Homo sapiens) (P11229 whole entry, looked up): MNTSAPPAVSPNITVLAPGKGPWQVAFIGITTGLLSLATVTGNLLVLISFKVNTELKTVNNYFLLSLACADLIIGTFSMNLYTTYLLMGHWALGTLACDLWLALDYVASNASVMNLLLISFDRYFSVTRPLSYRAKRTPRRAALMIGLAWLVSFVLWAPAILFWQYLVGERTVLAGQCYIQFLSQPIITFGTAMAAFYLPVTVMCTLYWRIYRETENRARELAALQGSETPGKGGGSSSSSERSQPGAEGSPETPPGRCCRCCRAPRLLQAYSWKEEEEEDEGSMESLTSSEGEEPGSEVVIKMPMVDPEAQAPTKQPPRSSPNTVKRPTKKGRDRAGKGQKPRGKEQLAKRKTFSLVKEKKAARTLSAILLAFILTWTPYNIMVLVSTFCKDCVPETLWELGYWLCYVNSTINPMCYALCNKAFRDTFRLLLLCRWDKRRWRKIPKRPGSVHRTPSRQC
Chain of Gonadotropin-releasing hormone receptor (Homo sapiens) (P30968 whole entry, looked up): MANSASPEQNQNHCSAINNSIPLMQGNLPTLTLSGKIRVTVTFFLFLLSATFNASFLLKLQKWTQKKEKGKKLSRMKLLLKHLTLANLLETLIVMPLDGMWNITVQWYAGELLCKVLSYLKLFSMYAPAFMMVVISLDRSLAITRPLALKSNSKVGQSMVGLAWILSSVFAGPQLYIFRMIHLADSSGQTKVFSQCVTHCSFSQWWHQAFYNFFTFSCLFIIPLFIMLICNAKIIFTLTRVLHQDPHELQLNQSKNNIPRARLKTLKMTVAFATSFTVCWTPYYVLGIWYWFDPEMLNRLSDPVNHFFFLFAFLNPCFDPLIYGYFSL

For `SCc1ccco1`, the Potency result in [1], in assay [2], in assay [3], in assay [4], in assay [5] and in assay [6] was “inactive” in each case. The Potency entry in assay [7], in [8], in [9], in assay [10], in assay [11] and in [12] was “inactive” in each case. For the same molecule, the Potency entry in assay [13], in [14] and in assay [15] was “inactive” each time.

As for `N=C(N)[Se]`, the Potency entry in [1], in [2], in assay [16], in assay [3], in assay [4] and in assay [5] was “inactive” in each case. Further, the Potency result in assay [6], in assay [17], in assay [7], in assay [9], in assay [10] and in assay [11] was “inactive” throughout. Moreover, the Potency entry in [12], in assay [18], in assay [13], in assay [14] and in assay [15] was “inactive” each time.

In the case of `COP(N)(=S)OC`, the Potency entry in assay [1], in [2], in assay [16], in assay [5], in [6] and in assay [17] was “inactive” in each case. For the same molecule, the Potency result in assay [19], in [7], in [8], in assay [9], in assay [10] and in assay [11] was “inactive” each time. The Potency result in assay [12], in [18], in assay [14] and in [15] was “inactive” each time.

In the case of `Oc1ccc(C(=C(Cl)Cl)c2ccc(O)cc2)cc1`, the values for the Potency in [1] and in assay [5] were 68.5 µM (active) and 51.2 µM (active), respectively. Also, the Potency result in assay [16], in assay [3], in assay [4], in assay [6], in assay [19] and in [7] was “inactive” each time. Further, the Potency entry in [10], in [11], in assay [14] and in [15] was “inactive” in each case.

Take `O=C(CCl)C(Cl)Cl`: the Potency in assay [1] was 19.5 µM (active); in assay [6], 13 µM (active); in assay [12], 21.9 µM (active). Further, the Potency result in assay [20], in assay [16], in [3], in assay [4], in assay [17] and in assay [7] was “inactive” throughout. Further, the Potency entry in assay [8], in assay [9], in [10], in [18], in [14] and in assay [15] was “inactive” each time.

Turning to `CCOP(=S)(OCC)SCCl`, the Potency result in assay [1], in [20], in [16], in [5], in assay [6] and in assay [17] was “inactive” each time. Also, the Potency result in assay [19], in [7], in assay [9], in [10], in assay [12] and in [18] was “inactive” throughout. Moreover, the Potency entry in assay [13], in assay [14] and in [15] was “inactive” in each case.

Regarding `C[C@H]1CC[C@@H]2[C@@H](C)[C@H]3[C@H](C[C@H]4[C@@H]5CC=C6CC(O[C@@H]7O[C@H](CO)[C@H](O)[C@H](O[C@@H]8O[C@H](CO)[C@@H](O)[C@H](O)[C@H]8O)[C@H]7O[C@H]7O[C@@H](C)[C@H](O)[C@@H](O)[C@H]7O)CC[C@]6(C)[C@H]5CC[C@]34C)N2C1` (some centres undefined), the Potency in assay [1] is 22.4 µM (active); in [8], 63.7 µM (active). Moreover, the Potency result in [2], in assay [16], in assay [5], in assay [6], in assay [17] and in assay [7] was “inactive” in each case. The Potency entry in [10], in [11], in assay [12], in [18], in assay [13] and in [15] was “inactive” in each case.
